KDM5B inh – blocks human KDM5B histone demethylase activity; Q9UGL1; KDM5B demethylase, FDH-coupled NADH fluorescence (FDH is formaldehyde dehydrogenase); Potency, µM (top dose mostly 57.7 µM), most hits filed as inhibitors; hit rate 2.6% among 220,000; active = well fitted inhibition curve with a large enough effect; note: nearly all actives have a fitted effect of over 70% in size
Target sequence (Q9UGL1 whole entry, looked up): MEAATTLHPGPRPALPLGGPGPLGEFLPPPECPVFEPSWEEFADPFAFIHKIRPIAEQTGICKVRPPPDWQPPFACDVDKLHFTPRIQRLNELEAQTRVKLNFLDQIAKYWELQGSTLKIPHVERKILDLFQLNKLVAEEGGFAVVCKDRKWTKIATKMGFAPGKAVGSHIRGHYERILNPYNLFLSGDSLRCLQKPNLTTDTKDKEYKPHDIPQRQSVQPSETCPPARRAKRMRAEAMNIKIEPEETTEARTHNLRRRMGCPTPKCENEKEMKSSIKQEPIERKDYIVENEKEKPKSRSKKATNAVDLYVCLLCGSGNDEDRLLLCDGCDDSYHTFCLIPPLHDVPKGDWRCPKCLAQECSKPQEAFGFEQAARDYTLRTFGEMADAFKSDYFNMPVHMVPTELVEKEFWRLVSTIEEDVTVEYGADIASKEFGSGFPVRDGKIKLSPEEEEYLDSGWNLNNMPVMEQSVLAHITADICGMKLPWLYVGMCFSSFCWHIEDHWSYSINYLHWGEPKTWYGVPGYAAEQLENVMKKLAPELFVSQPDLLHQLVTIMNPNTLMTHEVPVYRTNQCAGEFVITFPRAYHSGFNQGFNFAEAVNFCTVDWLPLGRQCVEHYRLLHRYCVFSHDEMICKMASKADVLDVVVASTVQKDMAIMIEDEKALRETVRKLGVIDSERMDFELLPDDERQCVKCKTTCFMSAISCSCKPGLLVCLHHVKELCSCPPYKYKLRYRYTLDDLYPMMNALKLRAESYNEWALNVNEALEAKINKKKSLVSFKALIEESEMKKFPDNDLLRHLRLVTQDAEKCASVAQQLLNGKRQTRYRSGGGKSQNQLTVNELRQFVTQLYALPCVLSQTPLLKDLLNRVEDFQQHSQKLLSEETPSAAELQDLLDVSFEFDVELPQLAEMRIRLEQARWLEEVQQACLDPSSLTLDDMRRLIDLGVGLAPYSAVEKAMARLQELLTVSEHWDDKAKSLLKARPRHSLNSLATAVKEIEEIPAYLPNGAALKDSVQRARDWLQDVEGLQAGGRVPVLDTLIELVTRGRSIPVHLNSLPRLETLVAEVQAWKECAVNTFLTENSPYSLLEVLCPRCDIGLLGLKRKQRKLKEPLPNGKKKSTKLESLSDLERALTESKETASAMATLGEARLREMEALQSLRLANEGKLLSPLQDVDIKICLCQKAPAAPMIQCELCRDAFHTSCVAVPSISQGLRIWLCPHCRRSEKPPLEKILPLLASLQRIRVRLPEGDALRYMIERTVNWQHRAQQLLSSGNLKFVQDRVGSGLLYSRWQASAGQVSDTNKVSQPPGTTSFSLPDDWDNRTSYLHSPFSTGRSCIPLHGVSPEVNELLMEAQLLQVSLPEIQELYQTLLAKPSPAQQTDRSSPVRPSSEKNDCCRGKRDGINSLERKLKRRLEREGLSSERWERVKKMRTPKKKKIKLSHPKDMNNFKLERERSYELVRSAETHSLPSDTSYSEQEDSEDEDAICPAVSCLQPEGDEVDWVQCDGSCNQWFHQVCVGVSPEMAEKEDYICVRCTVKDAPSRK
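Measured: NADH fluorescence change, 30 min, RT. System: KDM5BΔAP 200 nM final, H3K4me3 peptide, α-KG, Fe(II), ascorbate, NAD⁺ plus FDH, pH 7.5 HEPES. Compounds: titrated, 10 min pre-incubation with enzyme.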
A number is an active result. This is one part of a sample in which hits are shown more often than they occur.

Cc1oc(-c2ccccc2)nc1C(=O)OCC(=O)NC(C)C(C)C (centres undefined) was read as KDM5B inh inactive.
Screening COCCn1c(SCc2nc(-c3ccc(Br)cc3)no2)nc2ccsc2c1=O returned KDM5B inh inactive.
`CC1=C(c2ccc(C(C)C)cc2)S(=O)(=O)NC1=NC(C)C12CC3CC(CC(C3)C1)C2` (centres undefined) gave KDM5B inh inactive.
CCCc1ccc(-c2nc(C3CCOC3)no2)cc1 (centres undefined) was read as KDM5B inh inactive.
Screening O=C(c1nc2ncccn2n1)N1CCCn2cc(-c3ccccc3)nc21 returned KDM5B inh inactive.
For Cc1cc(C)c(NCC(=O)NNC(=O)c2cnccn2)c(C)c1 the results were KDM5B inh inactive.
Screening Cc1cccc(OCC(O)Cn2cnc3c2c(=O)n(C)c(=O)n3C)c1 (centres undefined) returned KDM5B inh inactive.
`CCOC(=O)N1CCN(C(=O)CSc2ccc3nnc(CCNC(=O)c4ccc(OC)cc4)n3n2)CC1` gave KDM5B inh inactive.
Screening COC(=O)c1ccc(CNC(=O)c2cccc(OC)c2)cc1 returned KDM5B inh inactive.
`COc1ccc(NC(=O)Cn2c(N(C)Cc3ccccc3)nc(C)cc2=O)cc1` gave KDM5B inh inactive.
Cc1c(F)cccc1NC(=O)N1CCC(OC2CCN(Cc3ccccc3)CC2)CC1 was read as KDM5B inh inactive.
Screening COc1nc2ccccc2nc1CCC(=O)N[C@H]1COC[C@H]1Cc1cc(C)no1 returned KDM5B inh 28.2µM.
For CC(=O)N1CCC(C(=O)Nc2ccc(Br)cc2F)CC1 the results were KDM5B inh inactive.
CC(C)(C)c1ccc(NC(=O)O[C@@H]2CO[C@H]3[C@@H]2OC[C@@H]3Nc2nccc(-c3ccc(-c4ccccc4)cc3)n2)cc1 was read as KDM5B inh inactive.
Screening COCC(=O)Nc1ccc(-c2noc([C@@H]3CCCN3Cc3ccc(NC(C)=O)cc3)n2)cn1 returned KDM5B inh inactive.
For CN(C)c1c(F)cc(C(=O)NCc2ccccc2)cc1F the results were KDM5B inh inactive.
`CC(=O)NC1(C)CCCN(Cc2cc(-c3ccccc3)cs2)C1` (centres undefined) gave KDM5B inh inactive.
For Cc1ccc(OCCOC(=O)C2COc3ccccc3O2)cc1 (centres undefined) the results were KDM5B inh inactive.
For COCCCNC(=O)c1cc(-c2ccncc2)nc2ccc(S(=O)(=O)N3CCOCC3)cc12 the results were KDM5B inh inactive.
For CN1CCN(CCCNC(=O)CN2CC3CC(C2)[C@H]2CCCC(=O)N2C3)CC1 (some centres undefined) the results were KDM5B inh inactive.
`Cn1cc(CN2CCC3(CC2)COc2ccccc2C(=O)N3)cn1` gave KDM5B inh inactive.
CN1CCN(c2ccc(NC(=O)c3cccc(Cl)c3)nc2)CC1 was read as KDM5B inh inactive.
For O=C(c1cccs1)N(Cc1ccc2[nH]ccc2c1)C1CC1 the results were KDM5B inh inactive.
Screening CCCCCn1c(COc2ccc(C(C)(C)C)cc2)n[nH]c1=S returned KDM5B inh inactive.
For CO[C@H]1[C@H](NC(=O)c2cc(=O)[nH]c(=O)[nH]2)c2ccccc2C12CCNCC2 the results were KDM5B inh inactive.
For Cc1cc(-c2nccc3c(=O)cc(N(C)C)oc23)ccn1 the results were KDM5B inh 32µM.
COc1ccc(C(=O)N2CCc3nc(C(C)C)nc(-c4ccc(OC)cc4)c3CC2)cc1 was read as KDM5B inh inactive.
CCOC(=O)CCn1nc(C)c2c(C)n(-c3ccccc3)nc2c1=O was read as KDM5B inh inactive.
`CCCNc1nc2ccccc2nc1C(=O)Nc1ccc(OC)cc1` gave KDM5B inh inactive.
Screening O=C(Nc1ccc(N2CCCCCC2)c(C(=O)O)c1)c1ccccc1Cl returned KDM5B inh inactive.
Screening COc1ccc2[nH]c(C)c(C(=O)CN3CCCC(C)C3)c2c1 (centres undefined) returned KDM5B inh inactive.
For COc1ccc(-c2noc(C(=O)O)c2[C@@H](C)NC(=O)c2cccn2C)cc1 the results were KDM5B inh 40µM.
`CSc1cccc(NC(=O)Cn2c(-c3ccc(F)cc3)nc(C)c(CCO)c2=O)c1` gave KDM5B inh inactive.
For CCCc1ccc(S(=O)(=O)NCC2CCCN2CC)cc1 (centres undefined) the results were KDM5B inh inactive.
`Cc1ccc(N2CCN(C(=O)CCc3ccnc(N4CCOCC4)c3)CC2)cc1` gave KDM5B inh inactive.
`CCCCc1ccc(-c2ccc(C3CCC(CC)CC3)cc2)nc1` (centres undefined) gave KDM5B inh inactive.
`Cc1ccc(S(=O)(=O)C(CNC(=O)c2ccc(F)c(F)c2)c2ccco2)cc1` (centres undefined) gave KDM5B inh inactive.
For Cc1ccc(-c2cc(N3CCCN(C(=O)c4ccccc4F)CC3)n[nH]2)cc1C the results were KDM5B inh inactive.
`COc1ccccc1-c1cc2c(nc1-c1ccccc1)nc(C(=O)NC1CCN(C)CC1)n2C` gave KDM5B inh 28.2µM.
For CCOc1ccc(S(=O)(=O)Nc2nc3ccccc3nc2N2CCC(O)CC2)cc1 the results were KDM5B inh inactive.
For COc1ccc(C2CC(=O)Nc3nc(N)sc32)cc1OC (centres undefined) the results were KDM5B inh inactive.
CSc1ccc(CN(C)C(=O)Cn2c(=O)n(C)c3ccccc32)cc1 was read as KDM5B inh inactive.
CCSc1ncc(-c2c(-c3ccccc3)ncn2CC[C@@H](C)CO)cn1 was read as KDM5B inh 14µM.
Screening CCC1(N2CCN(C)CC2)CCN(S(=O)(=O)c2ccccc2)C1 (centres undefined) returned KDM5B inh inactive.
Cc1ccc(OCc2nc(C3CN(C(=O)CCc4nc5ccccc5s4)C3)no2)cc1 was read as KDM5B inh inactive.
`CCc1nc2nccc(-c3ccc(Br)s3)n2n1` gave KDM5B inh inactive.
Cc1nc(CN2CCN(C(=O)NC(C)Cc3ccco3)CC2)cs1 (centres undefined) was read as KDM5B inh inactive.
Screening CC(C)n1c(N2CCN(C)CC2)nc2c1c(=O)[nH]c(=O)n2C returned KDM5B inh inactive.
Cc1ccc2[nH]c(CSc3nnc(C)s3)cc(=O)c2c1 was read as KDM5B inh inactive.
Cc1nonc1NC(=O)COc1ccc(C(C)(C)C)cc1 was read as KDM5B inh inactive.
Cc1ccc(-c2ccc3nnc(CNC(=O)c4cccc(N(C)C)c4)n3n2)cc1C was read as KDM5B inh inactive.
Screening CC1(C(=O)NCCc2ccccn2)CCc2cnc(NCc3ccccc3)nc21 (centres undefined) returned KDM5B inh 31.6µM.
Screening COc1ccc(OCC2(C)COc3ccc(C(=O)Nc4ccn(C)n4)cc3N2)cc1 (centres undefined) returned KDM5B inh 32µM.
COc1ccc(CCC(=O)N2CCCC(c3nc(C4CCOCC4)no3)C2)cc1 (centres undefined) was read as KDM5B inh inactive.
`O=C(CSc1nnc(-c2ccncc2)n1-c1ccc(Cl)cc1)c1c[nH]c(C(=O)N2CCCC2)c1` gave KDM5B inh inactive.
For C1CCN(C2(CNC3CCCC3)CCCCC2)CC1 the results were KDM5B inh inactive.
For O=C(NCCc1cccnc1)c1ccc(Cl)cc1Cl the results were KDM5B inh inactive.
For Cc1nnc(-c2cc(-c3ccsc3)ccn2)n1C(C)C the results were KDM5B inh inactive.
`Cn1nccc1CN1CCCC2(CC(c3cccc(C(F)(F)F)c3)=NO2)C1` (centres undefined) gave KDM5B inh inactive.
